Structures are written as SMILES. Active and inactive are the calls of the source. How the source made its calls: active means hit-call score of the fitted dose curve at least 0.9, where 1 is the maximum; inactive means score below 0.9.

As usually defined, the AC50 is the midpoint of the concentration-response curve, whichever way the signal moves.

Read-out in the test: Insulin Like Growth Factor 1 (IGF1), IGF1 (gene 3479)
Put plainly: LTEA_HepaRG_IGF1: Life Technologies and Expression Analysis (LTEA) Assay for Insulin Like Growth Factor 1 (IGF1) using HepaRG (AID 2283506). The settings on record: mRNA level, 48 h; actives raise or lower the signal. The protocol: LTEA_HepaRG is a cell based, multiplexed-readout assay that uses HepaRG, a human liver cell line, with measurements taken at 48 hours after chemical dosing on a 96-well plate.LTEA_HepaRG_IGF1 is one of 102 assay component(s) measured in the LTEA HepaRG cell culture assay. It is a marker of Cell proliferation, survival, death.Data from the assay component LTEA_HepaRG_IGF1 was analyzed into 1 endpoint. This assay endpoint, LTEA_HepaRG_IGF1, was analyzed with bidirectional fitting relative to DMSO as the negative control and baseline of activity. Using a type of inducible reporter, measures of mRNA induction for gain or loss-of-signal activity can be used to understand regulation of transcription factor activity. To generalize the intended target to other relatable targets, this assay endpoint is annotated to the growth factor intended target family, where the subfamily is insulin-like.
A total of 1060 chemcials from the ToxCast library were tested in eight-point concentration-response experiments. Cell culture and cytotoxicity assays were conducted at Thermo Fisher Scientific's Custom Services facility (Madison, WI). A single lot of human HepaRG cells (Thermo Fisher Scientific, Frederick, MD) was used for the cell culture experiments. 96-well format collagen type I coated plates of human HepaRG cells were prepared using established methods. Briefly, cryopreserved HepaRG cells were thawed, plated at a density of approximately 100,000 cells/well in HepaRG Thaw, Plate, and General Purpose media (HPRG770, Thermo Fisher Scientific), and incubated for 48 hours. 0.5% DMSO was selected as vehicle control to balance the requisite need of DMSO in HepaRG cultures to maintain differentiation (for example, baseline metabolism, proportions of hepatocytes vs. cholangiocytes), while enabling further hepatic receptor pathway activation (for example, PXR and CAR) in response to chemical exposure. 48 hours after plating, the culture medium was replaced with HepaRG Serum-Free Incudtion Media. Cells were exposed to each test chemical in duplicate and maintained in CO2 incubators for another 48 hours. Chemical plates were thawed to room temperature and 200x concentrations of treatment groups were prepared. 8-point conentration-reponse curves were made with the highest exposure at 100 uM, followed by half-log dilutions, all in 0.5% DMSO. Each test plate contained variouse controls, induction positive controls (1mM phenobarbital), cytotoxicity positive controls ([…] aflatoxin B1), vehicle controls (0.5% DMSO), and total lysis controls (0.5% DMSO). Cell morphology images were taken using an Essen IncuCyte FLR automated microscope, with six 96-well plates imaged in about 24 minutes. Images were captured and exported and JPEG files. Spent culture media was transfered to black-well plates for the LDH assay, and remaining media was sorted at -80 C for later use. Cells were treated with RLT buffer and frozen until shipped for gene expression analysis. Total RNA was isolated from the cell suspension in 75 uL of Buffer RLT (Qiagen, Germantown, MD 20874) by Quintiles/Expression Analysis (Durham, NC) using a custom isolation procedure. Total RNA from each plate well was transferred to a preamplification plate. Fluidigm's 96.96 Dynamic ArrayTM (Fluidigm, Amsterdam, the Netherlands) technology was used for gene expression analyses by quantitative reverse transcription polymerase chain reaction (qRT-PCR, performed by Quintiles/Expression Analysis, Durham, NC)89. Standard TaqManTM Assays (Applied Biosystems/ThermoFisher Scientific, Foster City, CA) were used to assess the expression of 93 genes selected based on their selectivity and sensitivity to important hepatic receptors known to be modulated by environmental chemicals; importance in human hepatocyte functionality; and hepatotoxicity. […]
Regarding `CCCCCCCC[Si](OCC)(OCC)OCC`, the call was inactive. Still for that read-out and setting: with `OCCO` the entry was “inactive”; with `CN1C(=O)CC[C@H]1c1cccnc1`, “inactive”; with `O=C1CCC(C2CCCCC2)CC1`, “inactive”.

On to `CCO[Si](CCCNC(N)=O)(OCC)OCC`, for which the compound was called inactive. The same measure, in the same setting: then `O=CCCCC=O`, with “inactive”; and `NCc1cccc(C2CCN(C(=O)c3ccc(C#Cc4ccccc4F)o3)CC2)c1`, with “inactive”. `C[C@]12CC[C@@H]3c4ccc(O)cc4CC[C@H]3[C@@H]1CCC2=O`: the AC50 was 50 µM (active). Still for that read-out and setting: then `CCN(Cc1cccnc1)C(=O)c1cccc(Cl)c1[C@]1(C)C(=O)N(Cc2ccc(OC)cc2OC)c2ccc(Cl)cc21`, with 14.4 µM (active); and `CC1(C)NC(=O)N(c2ccc([N+](=O)[O-])c(C(F)(F)F)c2)C1=O`, with 69.2 µM (active).

As for `CC1=CC(=O)/C(=C(/C)O)C(=O)O1`, the compound was called inactive. `NC(=O)c1nc(-c2cccc(-c3cc(F)ccc3OCC(F)(F)C(F)(F)F)c2)n[nH]1`: the AC50 was 83.2 µM (active).

In the case of `CC(O)CC(C)(C)O` (stereo not given), the outcome was inactive. Turning to `CN(C[C@@H](CC[N+]12CCC(C3CCCCC3)(CC1)CC2)c1ccc(Cl)c(Cl)c1)C(=O)c1cc(C(F)(F)F)cc(C(F)(F)F)c1`, the AC50 was 24.1 µM (active).

Consider `Cc1cc(F)ccc1-c1cc(N2CC[C@@H](O)[C@H]2CO)ncc1N(C)C(=O)C(C)(C)c1cc(C(F)(F)F)cc(C(F)(F)F)c1`, for which the AC50 is 17.3 µM (active).

For the compound `CN(C)C(=O)C1(N2CCCCC2)CCN(CC[C@@]2(c3ccc(Cl)c(Cl)c3)CN(C(=O)c3ccccc3)CCO2)CC1`, the AC50 was 90.9 µM (active). On the same count and under the same terms, then `CC[C@H](NC(=O)c1cc(F)ccc1NS(=O)(=O)c1cccc2cccnc12)c1ccccc1`, with 12.4 µM (active); and `C[C@]12CC[C@@H]3c4ccc(O)cc4CC[C@H]3[C@@H]1CC[C@H]2O`, with 50 µM (active).

In the case of `Cc1oc2c(NC(=O)c3c(Cl)cccc3Cl)cccc2c1C(C)(C)O`, the AC50 is 28.6 µM (active). Same read-out and setting: then `CO[C@H]1/C=C/O[C@@]2(C)Oc3c(C)c(O)c4c(O)c(c(/C=N/N5CCN(C)CC5)c(O)c4c3C2=O)NC(=O)/C(C)=C\C=C\[C@H](C)[C@H](O)[C@@H](C)[C@@H](O)[C@@H](C)[C@H](OC(C)=O)[C@@H]1C`, with 4.12 µM (active); and `COc1cc(C(=O)NC2CCN(C)CC2)ccc1Nc1ncc2c(n1)N(C1CCCC1)CC(F)(F)C(=O)N2C`, with 3.45 µM (active); and `Clc1cc(Cl)c2c(c1)N=C1CCCCCN1C2`, with 5.03 µM (active). For the compound `CCCCCCCCOC(=O)c1cc(O)c(O)c(O)c1`, the compound was classed as inactive. Turning to `CCCCCCCCCCCC[N+](C)(C)C`, the concentration at half-maximal activity (AC50) is 77.5 µM (active). Consider `Cc1cn([C@H]2C[C@H](N=[N+]=[N-])[C@@H](CO)O2)c(=O)[nH]c1=O`, for which the compound was called inactive.

`CCCCCCCCCC(=O)O`: the compound was classed as inactive. On the same count and under the same terms, then `CCCCCCCCCCCO`, with “inactive”; and `CCCCOC(=O)c1ccc(O)cc1`, with “inactive”. Still for that read-out and setting: then `O=c1ccc2ccccc2o1`, with “inactive”; and `O=C(O)c1ccccc1C(=O)OCc1ccccc1`, with “inactive”; and `CC/C(=C(/CC)c1ccc(O)cc1)c1ccc(O)cc1`, with “inactive”.

For `CCCCOC(=O)CC(CC(=O)OCCCC)(OC(C)=O)C(=O)OCCCC`, the compound was classed as inactive. Regarding `COc1cccc([C@H](O)C2CCN(CCc3ccc(F)cc3)CC2)c1OC`, the call was inactive. The same measure, in the same setting: with `Cc1ncc(CO)c(CO)c1O` the entry was “inactive”; with `O=c1[nH]sc2ccccc12`, “inactive”.

Regarding `Clc1ccccc1C(c1ccccc1)(c1ccccc1)n1ccnc1`, the AC50 is 15.8 µM (active). Turning to `CCCCCCCCCCCCO`, the outcome was inactive. Take `CC(=O)N1CCN(c2ccc(OC[C@H]3CO[C@](Cn4ccnc4)(c4ccc(Cl)cc4Cl)O3)cc2)CC1`: the AC50 was 12.4 µM (active). Regarding `O=C1c2ccccc2C(=O)N1CCc1noc(-c2ccc(CN3CCCCCC3)s2)n1`, the call was inactive.

Take `O=C(OCCCCCCOC(=O)c1ccccc1)c1ccccc1`: the compound was called inactive.

(Values after PubChem BioAssay (EPA / NIEHS).)
